PubChem BioAssay AID1159580 (chemical genetic matrix, 2015)
Out of some 5,500 compounds screened, about 2,000 (36%) were called active. Inconclusive results (about 18%) are left out. Cut-off read from the data, not from the text of the source: active = normalized growth mostly below about 0.91 (no sharp cut-off); inconclusive = no clear call, values can overlap the other calls; inactive = mostly above about 0.92. The list shows a part of the results.

Experiment: chemical genetic growth profiling, strain panel (AID 1159580);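 note: tested at 20 µM; growth read once vehicle control cultures reached saturation at 30 °C; 1 = growth at the plate median or of vehicle wells; lower values mean less growth of the strain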
Details: S. cerevisiae deletion strains, growth OD

Measured: normalized growth

Cn1c(=O)c2[nH]c(-c3ccccc3)nc2n(C)c1=O
inactive: locus YAL013W, strain DEP1, active compounds read low 0.995 | locus YAL040C, strain CLN3, active compounds read low 0.984 | locus YCL061C, strain MRC1 (second series), active compounds read low 0.983 | locus YDR150W, strain NUM1, active compounds read low 0.975 | locus YDR363W, strain ESC2, active compounds read low 1.01 | locus YER002W, strain NOP16, active compounds read low 0.97 | locus YGR078C, strain PAC10, active compounds read low 1 | locus YNL175C, strain NOP13, active compounds read low 0.986 | locus YNL197C, strain WHI3, active compounds read low 0.99 | locus YNL224C, strain SQS1, active compounds read low 0.992 | locus YOR083W, strain WHI5 (second series), active compounds read low 1 | locus YPL241C, strain CIN2, active compounds read low 0.992

O=c1c(-c2ccccc2)c(O)c2cccc3c4ccccc4n1c23
active: locus YAR019C, strain CDC15, active compounds read low 0.117 | locus YBL105C, strain PKC1, active compounds read low 0.121 | locus YBR135W, strain CKS1, active compounds read low 0.13 | locus YBR136W, strain MEC1, active compounds read low 0.148 | locus YBR160W, strain CDC28, active compounds read low 0.215 | locus YDL017W, strain CDC7, active compounds read low 0.154 | locus YDL028C, strain MPS1, active compounds read low 0.142 | locus YDL101C, strain DUN1, active compounds read low 0.226 | locus YDL108W, strain KIN28, active compounds read low 0.247 | locus YDL132W, strain cdc53, active compounds read low 0.167 | locus YDL214C, strain PRR2, active compounds read low 0.0962 | locus YDR052C, strain DBF4, active compounds read low 0.344 | locus YDR054C, strain cdc34, active compounds read low 0.128 | locus YDR226W, strain ADK1, active compounds read low 0.523 | locus YDR477W, strain SNF1, active compounds read low 0.134 | locus YER123W, strain YCK3, active compounds read low 0.113 | locus YER133W, strain GLC7, active compounds read low 0.105 | locus YFL009W, strain cdc4, active compounds read low 0.14 | locus YFL029C, strain CAK1, active compounds read low 0.115 | locus YFR003C, strain YPI1, active compounds read low 0.12 | locus YFR019W, strain FAB1, active compounds read low 0.118 | locus YFR028C, strain CDC14, active compounds read low 0.145 | locus YGR040W, strain KSS1, active compounds read low 0.124 | locus YGR052W, strain FMP48, active compounds read low 0.13 | locus YGR092W, strain DBF2, active compounds read low 0.11 | locus YHR030C, strain SLT2, active compounds read low 0.149 | locus YHR079C, strain IRE1, active compounds read low 0.143 | locus YHR082C, strain KSP1, active compounds read low 0.157 | locus YHR205W, strain SCH9, active compounds read low 0.0087 | locus YIL147C, strain SLN1, active compounds read low 0.123 | locus YJL095W, strain BCK1, active compounds read low 0.141 | locus YJL128C, strain PBS2, active compounds read low 0.133 | locus YJL157C, strain FAR1, active compounds read low 0.0913 | locus YJR016C, strain ILV3, active compounds read low 0.168 | locus YJR066W, strain TOR1 (second series), active compounds read low 0.131 | locus YJR066W, strain TOR1, active compounds read low 0.135 | locus YKL048C, strain ELM1, active compounds read low 0.122 | locus YKL067W, strain YNK1, active compounds read low 0.0882 | locus YKL101W, strain HSL1, active compounds read low 0.113 | locus YKL193C, strain SDS22, active compounds read low 0.139 | locus YKL203C, strain TOR2, active compounds read low 0.146 | locus YLR113W, strain HOG1, active compounds read low 0.185 | locus YLR133W, strain CKI1, active compounds read low 0.106 | locus YLR403W, strain SFP1, active compounds read low 0.00673 | locus YML070W, strain DAK1, active compounds read low 0.0964 | locus YMR001C, strain CDC5, active compounds read low 0.119 | locus YMR205C, strain PFK2 (second series), active compounds read low 0.1 | locus YMR277W, strain FCP1, active compounds read low 0.165 | locus YNL006W, strain LST8, active compounds read low 0.11 | locus YNL020C, strain ARK1, active compounds read low 0.115 | locus YNL161W, strain CBK1, active compounds read low 0.133 | locus YNL183C, strain NPR1, active compounds read low 0.161 | locus YNL207W, strain RIO2, active compounds read low 0.131 | locus YNL222W, strain SSU72, active compounds read low 0.11 | locus YNL307C, strain MCK1 (second series), active compounds read low 0.118 | locus YOL078W, strain AVO1, active compounds read low 0.123 | locus YOL136C, strain PFK27, active compounds read low 0.106 | locus YOR061W, strain CKA2, active compounds read low 0.0936 | locus YOR119C, strain RIO1, active compounds read low 0.146 | locus YOR231W, strain MKK1, active compounds read low 0.122 | locus YOR329C, strain SCD5, active compounds read low 0.12 | locus YPL031C, strain PHO85, active compounds read low 0.124 | locus YPL153C, strain RAD53, active compounds read low 0.109 | locus YPL204W, strain HRR25, active compounds read low 0.126 | locus YPL209C, strain IPL1, active compounds read low 0.129 | locus YPL256C, strain CLN2, active compounds read low 0.15 | locus YPR025C, strain CCL1, active compounds read low 0.149 | locus YPR106W, strain ISR1, active compounds read low 0.141 | locus YPR111W, strain DBF20, active compounds read low 0.147 | strain NNK1, active compounds read low 0.114 | strain TSCII, active compounds read low 0.112
